Assay results as given in PubChem BioAssay (Tox21).
Inconclusive results are not listed. Calls of active or inactive are those of the source. Unless noted, the call rests on the fitted dose curve.

Tests used:
[1] = Nuclear factor erythroid 2-related factor 2/antioxidant responsive element (Nrf2/ARE) small molecule agonists: qHTS cell viability counter screen in human keratinocytes (AID 1919968; active means well fitted curve in the direction sought with a large enough effect in the repeat runs; an effect the other way counts as inactive or inconclusive; further: nearly all actives have a fitted effect of over 55% in size)
Method in brief: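 KeratinoSens cells (HaCaT keratinocytes stably carrying an ARE-luciferase reporter) were seeded at 1,500 cells/well and rested 5 h at 37 C/5% CO2. They were then exposed to compounds in DMSO for 23 h. Viability was read by CellTiter-Fluor fluorescence after 1 h.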

[2] = molecular target: Gonadotropin-releasing hormone receptor (Homo sapiens) (UniProt P30968); assay: Human gonadotropin-releasing hormone receptor (GnRHR) small molecule agonists, calcium flux assay in GnRHR-HEK293 cells (AID 1920063); further: nearly all actives have a fitted effect of over 35% in size
Sequence of Gonadotropin-releasing hormone receptor (Homo sapiens) (P30968 whole entry, looked up): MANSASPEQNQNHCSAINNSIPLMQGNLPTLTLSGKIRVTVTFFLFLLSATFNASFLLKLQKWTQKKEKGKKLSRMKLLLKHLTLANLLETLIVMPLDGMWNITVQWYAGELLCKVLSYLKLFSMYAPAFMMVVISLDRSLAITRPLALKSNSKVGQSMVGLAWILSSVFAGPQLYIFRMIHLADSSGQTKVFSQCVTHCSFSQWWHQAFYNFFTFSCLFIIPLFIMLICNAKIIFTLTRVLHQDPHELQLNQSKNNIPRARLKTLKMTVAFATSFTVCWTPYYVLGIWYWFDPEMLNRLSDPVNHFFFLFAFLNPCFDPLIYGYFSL
Method in brief: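 HEK293 cells stably expressing human GnRHR were plated 18 h at 37 °C, loaded with calcium dye 1 h at 37 °C, then given compound in agonist mode; fluorescence (Ex/Em 480/540) read kinetically for 3 min at 1 s intervals.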

[3] = molecular target: KiSS-1 receptor (Homo sapiens) (UniProt Q969F8); assay: Human kisspeptin (KISS1R) small molecule agonists, calcium flux assay in KISS1R-HEK293 cells (AID 1920064; active means well fitted curve in the direction sought with a large enough effect in the repeat runs; an effect the other way counts as inactive or inconclusive)
Sequence of KiSS-1 receptor (Homo sapiens) (Q969F8 whole entry, looked up): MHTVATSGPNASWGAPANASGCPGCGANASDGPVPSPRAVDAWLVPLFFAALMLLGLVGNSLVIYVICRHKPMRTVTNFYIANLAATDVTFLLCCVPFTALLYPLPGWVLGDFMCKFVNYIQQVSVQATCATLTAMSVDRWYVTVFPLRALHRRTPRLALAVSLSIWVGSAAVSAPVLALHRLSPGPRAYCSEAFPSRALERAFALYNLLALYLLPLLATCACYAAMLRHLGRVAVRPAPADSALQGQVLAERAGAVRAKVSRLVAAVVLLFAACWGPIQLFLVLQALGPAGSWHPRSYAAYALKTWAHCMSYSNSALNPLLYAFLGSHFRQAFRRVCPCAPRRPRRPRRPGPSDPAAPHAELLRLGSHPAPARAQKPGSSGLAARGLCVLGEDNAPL
Method in brief: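 HEK293 cells stably expressing human KISS1R were plated 18 h at 37 °C, loaded with calcium dye for 1 h at 37 °C, then given compound by pin tool. Fluorescence (Ex/Em 480/540) was read kinetically for 3 min.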

[4] = G protein-coupled receptor (GPCR) small molecule agonists, calcium flux assay: HEK293 wild type cell line counter screen (AID 1920065)
Method in brief: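 Cells were plated and cultured 18 h at 37 C/5% CO2, then loaded with calcium dye for 1 h at 37 C. Compounds in DMSO were pin-transferred in agonist mode, and fluorescence (Ex/Em 480/540) was read kinetically for 3 min at 1 s intervals.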

[5] = p53 small molecule agonists, cell-based qHTS assay with human liver microsomes: qHTS cell viability counter screen (AID 1963579); further: nearly all actives have a fitted effect of over 45% in size
Method in brief: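 Cytotoxicity counter screen: p53RE-bla, 4,000 cells/well; 5 h settle, 37 C/5% CO2; cpd + HLM 0.5 mg/mL + NADPH 0.5 mg/mL (final); 16 h, 37 C; CellTiter-Glo, 30 min RT, luminescence.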

[6] = p53 small molecule agonists, cell-based qHTS assay with rat liver microsomes: qHTS cell viability counter screen (AID 1963580); further: nearly all actives have a fitted effect of over 45% in size
Method in brief: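 In HCT-116 cells carrying a p53 response element-bla reporter, compounds were metabolically activated in situ by rat liver microsomes with NADPH over 16 h. Cell ATP content then served as the cytotoxicity measure.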

[7] = p53 small molecule agonists, cell-based qHTS assay: qHTS cell viability counter screen (AID 1963581); further: nearly all actives have a fitted effect of over 45% in size
Method in brief: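 p53RE-bla HCT-116 cells were exposed to compounds for 16 h at 37 C; after the beta-lactamase FRET read in the same wells, CellTiter-Glo was added and luminescence (intracellular ATP) read after 30 min at room temperature.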

[8] = molecular target: 5-hydroxytryptamine receptor 2A (Homo sapiens) (UniProt P28223); assay: 5-hydroxytryptamine receptor 2A (HTR2A) small molecule antagonists, cell-based qHTS assay (AID 1963586); further: nearly all actives have a fitted effect of over 45% in size
Sequence of 5-hydroxytryptamine receptor 2A (Homo sapiens) (P28223 whole entry, looked up): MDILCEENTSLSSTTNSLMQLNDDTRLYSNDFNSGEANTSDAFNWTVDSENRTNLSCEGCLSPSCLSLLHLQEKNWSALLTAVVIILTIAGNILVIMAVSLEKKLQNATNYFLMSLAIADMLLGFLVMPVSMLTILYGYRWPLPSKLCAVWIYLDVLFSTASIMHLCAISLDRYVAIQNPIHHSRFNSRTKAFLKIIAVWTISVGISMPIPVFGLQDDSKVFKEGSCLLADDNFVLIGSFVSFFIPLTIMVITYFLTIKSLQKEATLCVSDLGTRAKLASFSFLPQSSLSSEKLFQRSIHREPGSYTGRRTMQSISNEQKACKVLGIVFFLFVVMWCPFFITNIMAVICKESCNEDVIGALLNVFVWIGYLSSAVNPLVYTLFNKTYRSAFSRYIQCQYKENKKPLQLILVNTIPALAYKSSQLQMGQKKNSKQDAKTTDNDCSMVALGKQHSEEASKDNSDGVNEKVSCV
Method in brief: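 Antagonist-mode intracellular calcium assay: DOI (4 nM) added after 5 min compound pre-incubation at room temperature to dye-loaded HTR2A-CHO cells. Fluorescence followed for 3 min, sampled every second.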

[9] = molecular target: 5-hydroxytryptamine receptor 2A (Homo sapiens) (UniProt P28223); assay: 5-hydroxytryptamine receptor 2A (HTR2A) small molecule agonists, cell-based qHTS assay (AID 1963587); further: nearly all actives have a fitted effect of over 30% in size
Method in brief: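 HTR2A-CHO cells, plated 18 h at 37 C/5% CO2, dye-loaded 1 h at 37 C; compounds in DMSO added by pin tool (agonist mode). Intracellular calcium flux read as kinetic fluorescence on FDSS over 2 min at 1 s intervals.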

[10] = molecular target: Muscarinic acetylcholine receptor M1 (Homo sapiens) (UniProt P11229); assay: Cholinergic receptor muscarinic 1 (CHRM1) small molecule agonists, cell-based qHTS assay (AID 1963589); further: nearly all actives have a fitted effect of over 35% in size
Sequence of Muscarinic acetylcholine receptor M1 (Homo sapiens) (P11229 whole entry, looked up): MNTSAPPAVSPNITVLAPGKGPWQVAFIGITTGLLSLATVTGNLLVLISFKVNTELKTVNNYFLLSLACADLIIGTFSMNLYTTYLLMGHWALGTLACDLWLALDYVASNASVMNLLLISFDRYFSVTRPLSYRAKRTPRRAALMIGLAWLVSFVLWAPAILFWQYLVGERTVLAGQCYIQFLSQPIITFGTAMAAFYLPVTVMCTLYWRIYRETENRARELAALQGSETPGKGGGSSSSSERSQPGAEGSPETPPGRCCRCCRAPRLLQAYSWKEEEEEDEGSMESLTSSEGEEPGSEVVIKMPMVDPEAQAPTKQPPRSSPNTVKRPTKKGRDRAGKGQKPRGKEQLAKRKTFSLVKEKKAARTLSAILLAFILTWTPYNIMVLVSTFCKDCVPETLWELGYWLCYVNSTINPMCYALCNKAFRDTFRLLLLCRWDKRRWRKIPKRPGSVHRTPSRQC
Method in brief: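 CHO cells stably expressing human CHRM1, seeded 18 h at 37 C/5% CO2, dye-loaded 1 h at 37 C, then given compound in agonist mode; intracellular calcium fluorescence read kinetically at 1 s intervals. Fifteen concentrations, three independent runs.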

[11] = cAMP Responsive Elements (CRE) small molecule antagonists, cell-based qHTS assay (AID 1963591; active means well fitted inhibition curve with a large enough effect in the signal ratio in the repeat runs, not every such curve was filed as active; the % refers to the signal ratio)
Method in brief: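 CRE-bla HEK293T cells were plated 18 h at 37 °C/5% CO2, pinned with compound in DMSO, then stimulated with NKH477 at 0.25 uM final for 3 h. LiveBLAzer B/G FRET substrate was added and plates incubated 2 h at room temperature.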

[12] = molecular target: Beta-2 adrenergic receptor (Homo sapiens) (UniProt P07550); assay: Adrenergic beta2 receptor (ADRB2) small molecule antagonists, cell-based qHTS assay (AID 1963592); further: series mostly up to about 92 µM; nearly all actives have a fitted effect of over 50% in size
Sequence of Beta-2 adrenergic receptor (Homo sapiens) (P07550 whole entry, looked up): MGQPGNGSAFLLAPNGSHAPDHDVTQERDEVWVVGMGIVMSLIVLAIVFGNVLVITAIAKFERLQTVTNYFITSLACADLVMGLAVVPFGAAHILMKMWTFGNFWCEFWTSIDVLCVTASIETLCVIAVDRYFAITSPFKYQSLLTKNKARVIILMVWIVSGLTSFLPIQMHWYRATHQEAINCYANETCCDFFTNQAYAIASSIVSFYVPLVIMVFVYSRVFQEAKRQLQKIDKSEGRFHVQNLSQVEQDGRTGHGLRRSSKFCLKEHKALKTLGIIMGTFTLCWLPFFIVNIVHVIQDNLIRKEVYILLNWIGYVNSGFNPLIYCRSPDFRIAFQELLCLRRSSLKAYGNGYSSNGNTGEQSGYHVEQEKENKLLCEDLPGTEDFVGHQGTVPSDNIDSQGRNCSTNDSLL
Method in brief: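 Cells (CHO, stable ADRB2 overexpression) incubated 18-20hr at 37C; compounds added from DMSO; agonist mix (1nM isoproterenol, 100uM IBMX, 25uM Ro-20-1724) added; 0.5hr RT; d2-cAMP and anti-cAMP-cryptate added; 1hr RT; 665/615 nm read.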

[13] = molecular target: Beta-2 adrenergic receptor (Homo sapiens) (UniProt P07550); assay: Adrenergic beta2 receptor (ADRB2) small molecule agonists, cell-based qHTS assay (AID 1963593);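 further: CHO cells stably overexpressing human ADRB2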
Method in brief: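 CHO cells stably over-expressing ADRB2 were plated overnight at 37C, then dosed with compounds plus a stimulation mix containing 100uM IBMX and 25uM Ro-20-1724 for 0.5hr at room temperature. cAMP was measured by HTRF competition, 1hr.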

[14] = molecular target: D(2) dopamine receptor (Homo sapiens) (UniProt P14416); assay: Dopamine D2 receptor (DRD2) small molecule agonists, cell-based qHTS assay (AID 1963594); further: nearly all actives have a fitted effect of over 35% in size
Sequence of D(2) dopamine receptor (Homo sapiens) (P14416 whole entry, looked up): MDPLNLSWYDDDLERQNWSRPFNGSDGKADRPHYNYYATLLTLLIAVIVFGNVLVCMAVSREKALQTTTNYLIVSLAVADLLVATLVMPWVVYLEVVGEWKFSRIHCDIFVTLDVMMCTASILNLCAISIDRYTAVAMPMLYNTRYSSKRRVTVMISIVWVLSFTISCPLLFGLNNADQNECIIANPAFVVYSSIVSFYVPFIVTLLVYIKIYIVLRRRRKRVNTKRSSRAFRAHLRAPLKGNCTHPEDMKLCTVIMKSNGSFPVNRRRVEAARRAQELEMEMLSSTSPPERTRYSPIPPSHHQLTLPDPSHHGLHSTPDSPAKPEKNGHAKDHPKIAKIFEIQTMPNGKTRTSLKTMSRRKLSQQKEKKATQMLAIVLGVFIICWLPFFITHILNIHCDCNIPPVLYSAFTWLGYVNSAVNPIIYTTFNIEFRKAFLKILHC
Method in brief: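 HEK293 cells stably expressing DRD2 were cultured 24 h at 37 C, then given Ro20-1724 (0.1 mM final) and compounds for 10 min at room temperature. NKH477 (200nM) was then added for 30 min. cAMP was read by HTRF.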

[15] = molecular target: D(2) dopamine receptor (Homo sapiens) (UniProt P14416); assay: Dopamine D2 receptor (DRD2) small molecule antagonists, cell-based qHTS assay (AID 1963595; active means well fitted inhibition curve with a large enough effect in the signal ratio in the repeat runs, with a control signal flat; the % refers to the signal ratio)
Method in brief: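 Antagonist mode in DRD2-HEK293 cells: after compound addition with 0.1 mM Ro20-1724, cells received quinpirole (12 nM) and NKH477 (200 nM) for 30 min at room temperature; HTRF cAMP read after 1 h detection.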

[16] = molecular target: Muscarinic acetylcholine receptor M1 (Homo sapiens) (UniProt P11229); assay: Cholinergic receptor muscarinic 1 (CHRM1) small molecule antagonists, cell-based qHTS assay (AID 1963588); further: nearly all actives have a fitted effect of over 40% in size
Method in brief: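 CHRM1-CHO calcium-flux assay, antagonist mode. Cells were seeded 18 h, dye-loaded 1 h at 37 C and given compound for 5 min at RT, then acetylcholine was added at 50nM. FDSS fluorescence was read 3 min; 15 concentrations, three runs.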

[17] = cAMP Responsive Elements (CRE) small molecule agonists, cell-based qHTS assay (AID 1963590)
Method in brief: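 CRE-bla HEK 293T cells in DMEM with 10% dialyzed FBS, NEAA, pyruvate and 25 mM HEPES were plated 18 h at 37 C/5% CO2, then exposed to compounds in DMSO for 3 h before LiveBLAzer B/G FRET substrate addition.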

[18] = p53 small molecule agonists, cell-based qHTS assay with human liver microsomes (AID 1963577)
Method in brief: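 Fluorescence of the beta-lactamase reporter in p53RE-bla cells, detected with LiveBLAzer substrate (2 h, room temperature, dark), served as the read-out after 16 h compound exposure at 37 C with human liver microsomes and NADPH, each 0.5 mg/mL final.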

[19] = p53 small molecule agonists, cell-based qHTS assay (AID 1963582; active means well fitted activation curve with a large enough effect in the signal ratio in the repeat runs, not every such curve was filed as active; the % refers to the signal ratio)
Method in brief: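 p53RE-bla beta-lactamase reporter cells rested 5 h at 37 C/5% CO2, then received compounds in DMSO by pin transfer and were incubated 16 h at 37 C. LiveBLAzer B/G FRET substrate was loaded for 2 h at room temperature before fluorescence reading.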

[20] = p53 small molecule agonists, cell-based qHTS assay with rat liver microsomes (AID 1963578)
Method in brief: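 Cells carrying a p53 response element–beta-lactamase reporter were plated and rested 5 h, then dosed with compound in DMSO plus rat liver microsomes and NADPH, each at 0.5 mg/mL final. After 16 h at 37 C, LiveBLAzer substrate was added for 2 h.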

Measured: Potency

CCOC(=O)c1ccc(N(C)C)cc1
not listed: [16] | [17] | [18] | [19] | [20]
inactive: all other assays above

CCCC[N+](C)(CCCC)CCCC
not listed: [8] | [11] | [14] | [18] | [19] | [20]
inactive: all other assays above

Oc1cccc(Nc2ccccc2)c1
not listed: [8] | [10] | [12] | [13] | [18] | [19] | [20]
inactive: all other assays above

CC(C)O.CC(C)O.CCOC(=O)/C=C(\C)O.CCOC(=O)/C=C(\C)O.[Ti]
not listed: [10] | [16] | [18] | [19] | [20]
inactive: all other assays above

CCC(C)[O-].CCC(C)[O-].CCOC(=O)/C=C(/C)[O-].[Al+3]
not listed: [5] | [13] | [16] | [18] | [19] | [20]
inactive: all other assays above

CC(Oc1c(Cl)cccc1Cl)C1=NCCN1 (stereo not drawn)
not listed: [4] | [9] | [12] | [13] | [20]
inactive: all other assays above

C1CCOC1
not listed: [4] | [13]
inactive: all other assays above

C/C=C/C=C/CO
not listed: [5] | [6] | [13] | [18] | [19] | [20]
inactive: all other assays above
